The panel holds about 83,000 compounds, 20% with a hit somewhere; the sample as a whole holds those more often.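 Plates (96-well) were seeded with cells, treated with compound at one concentration, and incubated for 48 hours before percent growth was determined.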 A number with no mark means an inactive call. Calls of active or inactive are those of the source. The calls were made as follows: active = growth percent below 10; inactive = the rest.
Key:
Test in all cases: NCI-60 one-dose screen, 48 h (100 = growth as untreated, 0 = no growth, -100 = all killed)
Details in all cases: 10 µM unless noted
[1] = system: HCT-15 colon
[2] = system: HT29 colon
[3] = system: SNB-75 CNS
[4] = system: SNB-19 CNS
[5] = system: U251 CNS
[6] = system: PC-3 prostate
[7] = system: SK-MEL-5 melanoma
[8] = system: UACC-62 melanoma
[9] = system: LOX IMVI melanoma
[10] = system: SK-MEL-28 melanoma

Row | Compound | growth [1] | growth [2] | growth [3] | growth [4] | growth [5] | growth [6] | growth [7] | growth [8] | growth [9] | growth [10]
1 | O=C(Cn1c(=O)ccn(CCCCCCCCOc2ccc(Br)cc2)c1=O)Nc1ccc(Oc2ccc(Cl)cc2)cc1 | 80.4% | 66% | 70.8% | 78.7% | 74.1% | 44.6% | 28.7% | 36.1% | 51.1% | 72.8%
2 | O=C1CCC(=O)CC1 | 102% | 102% | 88.8% | 93.9% | 99.4% | 92.7% | 109% | 99% | 101% | 112%
3 | N[C@@H]1CCCN(c2c(/C=C3\SC(=O)NC3=O)cccc2-c2ccccc2)C1 | 63.9% | 55% | -14.1% (active) | 1.97% (active) | 13.9% | 47.5% | 55% | 62.2% | 72.6% | 73.8%
4 | CNC(=O)c1ccc(Nc2ncc(C(F)(F)F)c(NCc3nccnc3N(C)S(C)(=O)=O)n2)cc1 | 1.88% (active) | -11.9% (active) | -44.7% (active) | 7.45% (active) | 1.49% (active) | 10.5% | -49.5% (active) | -70% (active) | 0.319% (active) | 1.14% (active)
5 | Cn1cnc2c(F)c(Nc3ccc(Br)cc3Cl)c(C(=O)NOCCO)cc21 | 70% | 7.16% (active) | 71.6% | 52.3% | 46.2% | 90.7% | 38.2% | -26.6% (active) | 27.6% | -5.61% (active)
6 | CS(=O)(=O)N1CCc2c(-c3cnc(N)nc3)nc(N3CCOCC3)nc21 | 9.65% (active) | 6.31% (active) | -45.1% (active) | 16.1% | 12.4% | 10.1% | -3.03% (active) | -41.1% (active) | 1.28% (active) | -15.9% (active)
7 | COc1ccc(-c2cc3c(C)nc(N)nc3n(C3CCC(OCCO)CC3)c2=O)cn1 (stereo not given) | 3.45% (active) | 1.24% (active) | -50.6% (active) | -7.7% (active) | -13.8% (active) | 5.19% (active) | -77.3% (active) | -52.5% (active) | -55.5% (active) | -29.4% (active)
8 | CCCCCCCC(=O)SCC/C=C/[C@@H]1CC(=O)NCc2cc(ccn2)C2=N[C@@](C)(CS2)C(=O)N[C@@H](C(C)C)C(=O)O1 | 1.6% (active) | 1.74% (active) | 31.8% | 10.2% | -55.7% (active) | 16.4% | -95.3% (active) | -56.8% (active) | -95.1% (active) | -24.7% (active)
9 | O=C1OCC2=C1C(c1cccc(F)c1)c1cc3c(cc1N2CCO)OCCO3 (stereo not given) | 9.75% (active) | 4.94% (active) | 27.3% | 18.6% | 17.8% | 24.8% | 8.33% (active) | 33% | 31.4% | 44.8%
10 | CCCCCCCC(=O)SCC/C=C/[C@@H]1CC(=O)NCc2cccc(n2)C2=N[C@@](C)(CS2)C(=O)N[C@@H](C(C)C)C(=O)O1 | 2.94% (active) | 0.997% (active) | 31.3% | 14.3% | -32.1% (active) | 11.5% | -93.9% (active) | -64.1% (active) | -94.3% (active) | 1.51% (active)
11 | CSc1nc2ncncc2[nH]1 | 101% | 99.4% | 86.7% | 100% | 101% | 106% | 101% | 104% | 97.5% | 75.1%
12 | CN(c1ncccc1CNc1nc(Nc2ccc3c(c2)CC(=O)N3)ncc1C(F)(F)F)S(C)(=O)=O | 2.3% (active) | -28.4% (active) | -43.3% (active) | 7.98% (active) | -0.121% (active) | 7.2% (active) | -38.3% (active) | -64.6% (active) | 2.21% (active) | -16.1% (active)
13 | CCc1ccc(C2=C(O)C(=O)C(c3ccc(CC)cc3)=C(O)C2=O)cc1 | 6.42% (active) | 0.54% (active) | -16.9% (active) | 8.83% (active) | 1.63% (active) | 6.64% (active) | -58.7% (active) | -44.1% (active) | 4.72% (active) | -19.2% (active)
14 | COC(=O)c1[nH]cnc1/N=N/N(C)CCO | 109% | 108% | 79% | 103% | 104% | 109% | 102% | 101% | 101% | 117%
15 | CCc1nc2cc(/C=C/C(=O)NO)c(F)cc2c(=O)n1CCc1ccccc1 | 25.9% | 13.2% | 29.3% | 19.7% | 1.61% (active) | 16.9% | -10.1% (active) | -33.5% (active) | -57.8% (active) | 20.3%
16 | CCc1nc(C(N)=O)c(Nc2ccc(N3CCC(N4CCN(C)CC4)CC3)c(OC)c2)nc1NC1CCOCC1 | 25% | -23.9% (active) | -45.3% (active) | 29.8% | 32% | 36.3% | 66.4% | 25.3% | -84.9% (active) | 24%
17 | N#Cc1c(NC(=O)c2cccs2)[n+]([O-])c2ccc(F)cc2[n+]1[O-] | 74.6% | 97.6% | 81.1% | 98% | 93.2% | 77.3% | 2.84% (active) | 83.2% | 89.9% | 112%
18 | Cc1cc(C2(c3ccc(O)c(C)c3)OS(=O)(=O)c3ccccc32)ccc1O | 117% | 115% | 91.6% | 105% | 107% | 90.8% | 103% | 107% | 104% | 113%
19 | CO[C@H]1C[C@@H]2CC[C@@H](C)[C@@](O)(O2)C(=O)C(=O)N2CCCC[C@H]2C(=O)O[C@H]([C@H](C)C[C@@H]2CC[C@@H](O)[C@H](OC)C2)CC(=O)[C@H](C)/C=C(\C)[C@@H](O)[C@@H](OC)C(=O)[C@H](C)C[C@H](C)\C=C/C=C/C=C/1C | 30.2% | 18.7% | 11% | 39.4% | 23.4% | 32.6% | 14.2% | 39.2% | 26.7% | 38.8%
20 | COc1ccc(Br)cc1NC(=O)Nc1cccc2c1ccn2Cc1ccnc(N)c1 | 1.92% (active) | -40.6% (active) | 26.7% | 37.3% | 13.9% | 17.3% | 23.5% | 29% | -68% (active) | 53.3%
21 | O=[N+]([O-])c1cc(Br)cc2c1[nH]c1ccc(Br)cc12 | 81.8% | 58.8% | 19.9% | 81.1% | 58.4% | 60% | 88.1% | 67.7% | 38% | 89.8%
22 | Cc1nc(NC(=O)N2CCC[C@H]2C(N)=O)sc1-c1ccnc(C(C)(C)C(F)(F)F)c1 | 30.4% | 4.8% (active) | 24.8% | 66.1% | 33.4% | 43.3% | 61.8% | 23.8% | 18.8% | 49.2%
23 | Cc1ccc(NC(=O)c2ccc(CN3CC[C@H](N(C)C)C3)c(C(F)(F)F)c2)cc1Nc1nccc(-c2cncnc2)n1 | 8.37% (active) | -47.3% (active) | -85.9% (active) | 19.6% | -36% (active) | 10.9% | -96.6% (active) | -63.5% (active) | -72.7% (active) | -77.8% (active)
24 | Nc1c(C(=O)c2ccccc2)sc2nc(-c3cccs3)cc(-c3cccs3)c12 | 31.2% | 11.2% | 22.2% | 42.9% | 25.6% | 33% | 43.7% | 28.7% | 51.5% | 64.9%
25 | CCCCCCCC12Cc3ccccc3C1=Nc1c(c3ccccc3n1C)C2=O (stereo not given) | 91.7% | 58.8% | 89.2% | 95% | 88.5% | 78.2% | 90.8% | 74.8% | 87.8% | 113%
26 | O=C1C=CC2(NN=C(c3ccccc3)N2c2ccccc2)c2cccc(O)c21 (stereo not given) | 16.8% | 44.3% | 19.9% | 32% | 11.2% | 36% | -91.5% (active) | -50.4% (active) | -5.86% (active) | 38.2%

From PubChem BioAssay (NCI)
